Bioassay records deposited in PubChem by National Center for Advancing Translational Sciences (NCATS).
Only some compounds are listed: those with a hit (about 2.8% of all), similar ones and a draw of the others.
IP6K1 inh: inhibitors of human IP6K1 | AID 1645851 | IP6K1 kinase, ADP-Glo luminescence, 2 h; stronger effect = lower value | activity change, % (series mostly up to about 58 µM) | actives 0.81% (n = 140,000); in the data active means activity change below about -25%; further: on the % scale 0 is the no-effect control and ±100 the full control effect
Target sequence (Q92551 whole entry, looked up): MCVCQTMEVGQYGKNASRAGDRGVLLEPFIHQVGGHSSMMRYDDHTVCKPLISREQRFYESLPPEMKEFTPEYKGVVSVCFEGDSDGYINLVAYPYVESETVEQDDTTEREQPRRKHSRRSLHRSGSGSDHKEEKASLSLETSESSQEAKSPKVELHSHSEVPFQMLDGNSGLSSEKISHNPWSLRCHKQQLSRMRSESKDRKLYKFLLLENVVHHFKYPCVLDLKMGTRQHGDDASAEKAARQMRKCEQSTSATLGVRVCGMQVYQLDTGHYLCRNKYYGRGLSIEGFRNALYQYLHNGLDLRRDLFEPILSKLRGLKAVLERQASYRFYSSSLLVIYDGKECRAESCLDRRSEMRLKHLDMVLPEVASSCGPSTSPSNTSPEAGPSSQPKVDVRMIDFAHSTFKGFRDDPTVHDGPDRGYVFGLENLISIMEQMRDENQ
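ADP-Glo luminescence measures ADP made by human IP6K1 during a 2 h RT reaction with ATP/IP6 (mix at 1.3 mM/130 uM); top library doses 57.5 and 19.1 uM final.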
KDM5B inh: KDM5B demethylase inhibition; Q9UGL1; KDM5B demethylase, FDH-coupled NADH fluorescence (FDH is formaldehyde dehydrogenase); Potency, µM (top dose mostly 57.7 µM), actives largely listed as inhibitors; actives 2.6% (n = 220,000); AID 1347165; further: potency means the concentration at half of the fitted maximal effect; 0% is about no effect; nearly all actives have a fitted effect of over 70% in size
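Compound dilutions met 200 nM (final) KDM5BΔAP for 10 min at room temperature before substrate addition. The substrate mix held 12.5 µM H3K4me3 with cofactors 25 µM α-ketoglutarate and 50 µM Fe²⁺. NADH signal gain over 30 min defined activity.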
IP6K1 inh cnf: confirmation of human IP6K1 inhibitors; shares compounds with IP6K1 inh; recombinant IP6K1 kinase, ADP-Glo luminescence, 2 h; Potency, µM (titrated, usually from 49 µM), for inactives: at the highest dose activity change, negative = inhibition, hits mostly inhibitors; actives 13% (n = 1,200); AID 1645852; further: potency means the concentration at half of the fitted maximal effect; on the % scale 0 is the no-effect control and ±100 the full control effect; nearly all actives have a fitted effect of over 65% in size
An asterisk follows results filed as active; i = inactive; ? = inconclusive; / = not tested or not shown; ! = repeats disagree. Unless noted, the call rests on the fitted dose curve; in most records, active means well fitted inhibition curve with a large enough effect; inconclusive means small, poorly fitted or top-dose-only effect; inactive means no such curve, though single readings can be large or run the other way.

SMILES	IP6K1 inh	KDM5B inh	IP6K1 inh cnf
CN(Cc1ccsc1)C(=O)CCc1ccccc1	/	i	/
O=C(Nc1cccc(F)c1)Nc1ccnn1C1CCN(C(=O)C2CCC2)CC1	-32*	i	-5%
COc1ccc(-c2cc(C[C@H]3CNCC[C@H]3CC(=O)N3CCC(n4c(=O)[nH]c5ccccc54)CC3)no2)cc1	10	i	/
O=C1CCN(CC(O)Cc2ccccc2)c2ccc(F)cc2CN1Cc1ccccc1 (configuration not stated)	1	/	/
N#CC(=Cc1ccc(O)c(O)c1)C(=O)NCc1ccccc1	/	/	?
Cc1noc2c(NCc3cnccn3)cc(-c3ccc(Cl)cc3)nc12	-9	i	/
COCCN1C[C@@H]2[C@H](c3ccccc31)[C@@H](CO)[C@@H](c1ccccc1)N2C(=O)C1CC1	-14	/	/
OCc1ccc(CN2C[C@H](O)C[C@H]2c2nc(-c3ccccc3)no2)o1	2	?	/
COc1ccc(NC(=O)CCC2CCCN(S(=O)(=O)c3cccc(F)c3)C2)c(OC)c1 (configuration not stated)	-6	/	/
COc1cccc(NC(=O)c2cc(-c3ccccc3C(F)(F)F)nc3c2cnn3C)c1	25	/	/
CCc1c(C)sc(NC(=O)OC)c1C#N	/	i	/
COCCC1(NS(C)(=O)=O)CCN(C(=O)Nc2ccc3c(c2)OCCO3)CC1	-2	i	/
CC(=O)c1cccc(Nc2nc(-c3ccc(Cl)cc3)nc3ccccc23)c1	/	i	/
Cc1ccc(C2CC(=O)NC3=C2C(=O)CC(C)(C)C3)cc1 (configuration not stated)	/	i	/
NC(=O)N1CCC(CC(=O)N2CCC(C3c4ncc(Br)cc4CCc4cc(Cl)cc(Br)c43)CC2)CC1 (configuration not stated)	-40*	/	?
NCC(=O)Nc1ccc(-n2nc(C(F)(F)F)cc2-c2ccc3c(ccc4ccccc43)c2)cc1	-35*	/	?
COc1ccccc1N1CCN(S(=O)(=O)CCNC(=O)C(c2ccccc2)c2ccccc2)CC1	16	i	/
O=C(NCc1ccco1)c1ccc2c(c1)N(Cc1ccc(Cl)cc1)C(=O)c1ccccc1S2	-26*	?	?
CC1(C(=O)NCc2cccnc2)CCCc2cnc(Nc3ccccc3)nc21 (configuration not stated)	-1	i	/
Cc1ccc(F)cc1NC(=O)C(C)C	/	i	/
O=C(O)C[C@@H]1CCN(C(=O)Nc2cccc(C(F)(F)F)c2)C[C@@H]1CC1=NCCc2cc(F)ccc21	2	?	/
CN(C)CCCOC(=O)c1cc(C(C)(C)C)cc(C(C)(C)C)c1	/	i	/
O=[S+]([O-])(NC1CCCN(c2ccc3nnc(C4CC4)n3n2)C1)c1ccccc1 (configuration not stated)	5	/	/
Cc1cc(Nc2nc(N[C@@H](C)c3ncc(F)cn3)ncc2Cl)n[nH]1	-1	/	1%
CC(Sc1c(Cl)cccc1Cl)C(=O)NCCC1=CCCCC1 (configuration not stated)	/	i	/
SMILES	IP6K1 inh	KDM5B inh	IP6K1 inh cnf
COc1cccc(CN2CCC3(CC2)NCCc2c3[nH]c3ccccc23)c1	-2	i	/
Fc1cccc(-c2cc3c(cn2)CN(Cc2ccncc2)CCN3)c1	-14	?	/
O=C(c1ccccc1)n1nc(-c2ccco2)nc1NCc1ccccc1Cl	-31*	?	-22%
Cc1ccc(-c2ccc(=O)n(CCC(=O)NCCc3ccccc3)n2)cc1	-27*	?	-12%
Cc1ccc2nc(C(=O)N(C)Cc3cc(-c4cccnc4)no3)cn2c1	1	i	/
COc1cccc2c1cc1c(=O)n(CC(=O)NCc3ccc(C)o3)nc(C)n12	-30*	?	-4%
CC(=O)NC1(C)CCN(Cc2cccc(Nc3cccc(Cl)c3)c2)C1 (configuration not stated)	26	?	/
CCN(CC)C1CCOC2(CCN(C(=O)Nc3cccc(C)c3)CC2)C1 (configuration not stated)	-1	/	/
c1cc(NCCc2c[nH]c3ccccc23)cc(Nc2ccncc2)c1	-34*	/	-5%
COc1cc(F)ccc1-c1cc2c(ccn2C)c(C(=O)NCCc2cnc[nH]2)n1	-15	i	/
O=C(O)c1cc(O)c2cccc(O)c2c1O[C@@H]1O[C@H](CO)[C@@H](O)[C@H](O)[C@H]1O	-37*	/	?
CN1CCC2(C1)CN(CC1CCOCC1)c1ccc(C(=O)Nc3ccccc3)cc12 (configuration not stated)	-2	?	/
COc1ccc(S(=O)(=O)Nc2nc3ccccc3nc2Nc2cccc(Br)c2)cc1	/	i	/
CCOC(=O)c1oc2c(c1C)-c1nn(Cc3ccc(Cl)cc3)cc1CC2	-38*	?	?
CCOC(=O)c1ccc(NC(=O)c2csc3c2CCCC3)cc1	-33*	?	?
O=C(Cn1cc(SCc2cccc(F)c2)c2ccccc21)N1CCCC1	-97*	i	?
O=C(Cc1c[nH]c2ncc(-c3cccnc3)cc12)NCc1ccccc1	-2	i	/
Cc1cc(C)nc(SCC(=O)Nc2ccccc2C(N)=O)n1	/	i	/
COc1ccc(NC(=O)c2cc(NC(=O)C3CC3)cc3nc(C)ccc23)cc1	0	?	/
Cc1cc2cc(C(=O)N(C)Cc3ccc4nsnc4c3)ccc2o1	-32*	i	?
COc1cccc(Nc2ncc3c(n2)C(C)(C(=O)Nc2ccc(OC)nc2)CC3)c1 (configuration not stated)	-11	?	/
COc1ccc(C2=CC(c3c(F)cccc3Cl)n3nnnc3N2)cc1 (configuration not stated)	/	i	/
CN(Cc1noc(C2CCCC2)n1)c1cc(C2CC(O)C2)ncn1 (configuration not stated)	-28*	i	-3%
O=C(NC1CC1)c1ccc2oc(-c3ccncc3)nc2c1	-7	/	/
CC[C@H](CC#N)OC(=O)N[C@@H](C)c1cccc(NC(=O)Nc2ccc(-c3cnco3)c(OC)c2)c1	-39*	/	?
SMILES	IP6K1 inh	KDM5B inh	IP6K1 inh cnf
O=C(NCC1Cn2cccc2CN1Cc1cccnc1)c1cccc(F)c1 (configuration not stated)	-4	/	/
Cc1ccc(-n2cccc2C=O)cc1Cl	/	i	/
O=C(O)CCn1ncc2cc(OCC3CCN(C(=O)C4CC4)CC3)ccc21	3	i	/
COc1cccc(NC(=O)c2ccc3c(c2)NC(C)(COCCN(C)C)CO3)c1 (configuration not stated)	-5	?	/
O=C(Cc1ccccc1)Nc1sc2c(c1C(=O)Nc1ccccc1)CCCCC2	7	?	/
O=c1c(O)c(-c2ccc(O)c(O)c2)oc2cc(O)cc(O)c12	-55*	/	0.46µM*
Fc1ccc(-c2csc(=Nc3cccc(C(F)(F)F)c3)n2Cc2ccc3c(c2)OCO3)cc1	-26*	?	2%
COCCOc1ccc2c(n1)CCN(C(=O)Cc1cccc(OC)c1)C2	5	i	/
O=C(Nc1ccc(Cl)cc1)c1cc(-c2ccc[nH]2)n[nH]1	16	i	0%
COc1ccc(CN2CCOC(c3cccnc3)C2)cc1Cn1cccn1 (configuration not stated)	40	i	/
O=C(NCc1cccc(F)c1)c1ccc(CN2C(=O)CSc3ncccc32)cc1	/	i	/
Cc1ccc(C)c(CN2CCN(c3nc4c(c(=O)[nH]c(=O)n4C)n3Cc3ccccc3F)CC2)c1	/	i	/
COc1cccc(-c2cc(C(=O)N3CCN(Cc4ccccc4)CC3)c3cnn(C)c3n2)c1	2	/	/
Cc1n[nH]c(=O)c2c(NC(=O)CSc3nnc(C)n3Cc3ccccc3)oc(C)c12	/	i	/
O=C(Cc1coc2ccc3ccccc3c12)OC[C@@H]1CCCO1	/	i	/
CC(C)Cc1nn2c(=O)cc(COC(=O)c3ccccc3NC(=O)c3ccccc3)nc2s1	-28*	i	-6%
NC(=O)Cc1c[nH]c2ncc(-c3ccc4c(c3)OCO4)cc12	-47*	35µM*	15µM*
